Compounds with a hit are over-represented: about 3.6% of the library has one in this group of screens.
mHTT-CaM PPI inh: mHTT-calmodulin interaction abrogation; AlphaScreen His-mHTT/GST-CaM binding, luminescence; hit rate 3.6% among 190,000; inhibition, % at 15 µM; AID 1671202; P42858;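 note: 0% = both proteins with DMSO and 100% = one protein alone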
Pf apPOL inh: Pf-apPOL DNA polymerase inhibition. inhibition, % at 10 µM. Recombinant Pf-apPOL, molecular beacon fluorescence, 1.5 h. hit rate 0.25% among 210,000
* hit, by the source's call; · = no result shown. Cut-off read from the data, not from the text of the source: active = inhibition above about 50%; inactive = the rest.

SMILES	mHTT-CaM PPI inh	Pf apPOL inh
COCCCNC(=O)C1CCN(Cc2ccc(C)o2)CC1	1.3	-3.1
COc1ccc(-c2cc(CNC(=O)c3cc4ccccc4o3)no2)cc1OC	35.3	-2.4
O=C(O)C1CCCCC1C(=O)Nc1ccc(Br)cc1F (centres undefined)	2.3	3.6
O=C(CNC(=O)C1CCCCC1)Nc1nncs1	-2.3	3.1
COc1ccc(C)cc1NC(=O)C(=O)NCC(c1ccccc1Cl)N(C)C (centres undefined)	34.8	-2.4
CCCC(=O)Nc1cc2oc3ccccc3c2cc1OC	-22.1	-3.8
COc1ccc(C=C2Oc3cc(OCC(=O)OC(C)C)ccc3C2=O)c(OC)c1	-18.1	-10.8
COc1ccc(OC)c(Nc2nc3nonc3nc2Nc2ccc(F)cc2)c1	14.0	4.9
O=C(CCSc1nc2ccccc2o1)Nc1ccc(Br)cc1	-2.0	0.0
COc1cccc(C2C=C(c3ccc(F)cc3)Nc3ncnn32)c1OC (centres undefined)	56.0*	-5.1
O=[N+]([O-])c1cccc(Cl)c1N1CCN(c2ccc([N+](=O)[O-])c3cccnc23)CC1	7.0	-5.2
Cc1ccc([N+](=O)[O-])cc1NC(=O)C1CC1	0.2	0.4
Cc1cc(C)c2c(n1)nn1c(Nc3ccccc3)cc(C)nc21	-8.8	-5.5
COCC(=O)N1CCc2c(c(C(=O)NCc3cccc(C)c3)nn2C)C1	-2.1	-3.0
Cc1nc2c(C(=O)NCCc3ccc(Cl)cc3)cnn2c(C)c1Cc1ccccc1	53.0*	-7.4
COc1ccc(C=C2Oc3c(ccc4c3CN(Cc3ccccn3)CO4)C2=O)c(OC)c1	100.2*	-89.2
Cc1nc2ccc(Cl)cc2c2c(N)c3ccccc3n12	56.2*	-11.8
CN1CCN(C2C3CC4CC(C3)CC2C4)CC1 (centres undefined)	-3.1	2.1
O=c1cc(-c2ccccc2)[nH][nH]1	100.1*	-6.1
Cc1ccc(C)c(CN2C(=O)C3(OCCCO3)c3ccccc32)c1	-22.0	-6.6
O=C(Nc1ccc(N2CCCC2)cc1)C(Cl)(Cl)Cl	73.6*	-8.6
CCOc1ccccc1C1Nc2ccccc2-c2nnc(SCC)nc2O1 (centres undefined)	6.0	-7.5
O=C(C1CCN(Cc2cccnc2)CC1)N(CCO)Cc1ccccc1	15.7	-2.2
N#Cc1cccc(CN2CCCC(c3nncn3-c3ccccc3)C2)c1 (centres undefined)	1.7	-2.5
Cc1[nH]nc2nc(SCC(=O)NCC3CCCO3)n(-c3ccc(Br)cc3)c(=N)c12 (centres undefined)	52.0*	-6.1
SMILES	mHTT-CaM PPI inh	Pf apPOL inh
CCCCN1C(=O)CN(C2CCCCC2)C(=O)C1c1ccc(OC(C)C)c(OC)c1 (centres undefined)	45.0	-5.8
Nc1ccc(-c2ccc(S(=O)(=O)c3cccc(N)c3)cc2N)cc1	68.6*	4.1
CCCNC(=O)c1csc(-c2ccc(OC)cc2Cl)n1	1.6	-13.1
Cc1cccc(C(=O)N2CCN(c3ccc(Br)cc3)C(=O)C2C)c1 (centres undefined)	3.5	-4.7
Cc1ccn2cc(C(=O)NCCN3CCCC3)nc2c1	-9.3	-4.9
O=C(Nc1ccccc1C(F)(F)F)c1cnc2n(c1=O)CCS2	5.0	1.0
CC(C)Cc1nnc(NC(=O)CC(C)(C)C)s1	-8.1	·
Cc1ccccc1Cn1c(=N)n(CC(O)c2ccc(Cl)c(Cl)c2)c2ccccc21 (centres undefined)	100.2*	0.5
COc1ccc(CN2C[C@H](Cc3ccccc3)[C@@H](CC(=O)Nc3ccccc3)C2=O)cc1	68.2*	-7.1
O=C(CN1C(=O)C(c2ccccc2)=NC12CCCCCC2)Nc1ccccc1	44.9	1.2
CCOc1ccc(C(C)NC(=O)c2cc(NC(C)=O)cc3nc(C)ccc23)cc1 (centres undefined)	49.6	10.1
COc1cccc(C2=NN(C(=O)CN3CCOCC3)C(c3ccccc3C)C2)c1 (centres undefined)	37.6	-1.5
CCNC(=O)N1CCCC(c2cccc(C(=O)N3CCCCC3)c2)C1 (centres undefined)	-10.4	-2.7
O=[N+]([O-])c1cc2c(cc1C=Nc1ccccc1)OCO2	78.0*	-0.9
CSc1ccc(Cl)c(C(=O)N2CCC(c3nc(C(=O)N(C)C)c(C)o3)CC2)c1	19.0	-4.0
N#C/C(=C\c1ccc(I)o1)c1nc2ccccc2[nH]1	-2.9	2.5
COc1ccc2c(c1)-c1cc(Cl)ccc1S(=O)(=O)N2C(C)=O	87.0*	-2.1
Cc1cccc(NC(=O)N2CCC3(CC2)Nc2cc(F)ccc2-n2cccc23)c1	55.0*	-0.2
O=C(Nc1ccccc1)OC1c2cc(Cl)ccc2OC(=O)N1c1ccccc1 (centres undefined)	·	2.7
CCOc1ccc(CNS(=O)(=O)c2ccc3[nH]c4c(c3c2)CCCC4)cc1OC	59.0*	0.2
O=C(c1cc([N+](=O)[O-])ccc1N1CCCC1)N1CCOCC1	-2.1	-4.3
CC(C)c1ccc(NC(=S)N(Cc2ccccc2)C(C)C)cc1	·	3.2
Cc1cc(C)cc(OCC(=O)Nc2nc(C)cc(C)n2)c1	1.2	2.3
COc1cc(/C=C2/SC(=Nc3ccc(O)cc3)NC2=O)ccc1O	31.0	-6.8
CSc1ccc(CNC(=O)c2cc3c(s2)CCN(C(C)=O)C3)cc1	8.8	-8.0
SMILES	mHTT-CaM PPI inh	Pf apPOL inh
CC1=C(C(=O)Nc2cccc(C(F)(F)F)c2)C(c2cccc([N+](=O)[O-])c2)C2=C(CCCC2=O)N1 (centres undefined)	52.0*	-6.6
COCCCNC(=O)C1CCN(C(=O)c2cccnc2-c2ccccc2C)CC1	-5.8	-6.1
O=[N+]([O-])c1cc2c(cc1CN1CCN(c3ccc(F)cc3)CC1)OCO2	30.3	0.5
O=C(O)CCC(=O)Nc1nc2n(n1)C(c1ccccc1)C=C(c1ccc(Cl)cc1)N2 (centres undefined)	31.0	2.3
CC[n+]1c(C=C2C=Cc3cc(C)ccc3N2C)sc(C)c1C	29.0	-5.6
O=C(c1ccncc1)N1CCCC2(C1)Nc1ccccc1NC2=NCc1ccccc1 (centres undefined)	24.1	-0.4
CC(C)c1nc(N2CCCC2=O)sc1C(=O)N1CCN(c2ccccc2F)CC1	55.0*	-3.0
CCN(Cc1ccncc1)C(=O)c1ccc(-c2cccc(Cl)c2)s1	74.6*	-4.5
CCCCC[C@H](C)N1C[C@H](COCc2ccccc2)Oc2cc(N3CC[C@H](O)C3)ccc2S1(=O)=O	96.2*	-12.7
CCCCC(=O)N1CCc2c(c(C(=O)NCc3ccc(F)cc3)nn2C)C1	46.7	-9.2
O=C(CCc1ccccc1)N1CCc2c(nc3cc(-c4ccccc4)[nH]n3c2=O)C1	71.7*	8.0
COCCCNC(=O)C1CCN(Cc2cc3ccccc3n2Cc2ccccc2C)CC1	63.9*	1.8
Cn1c(=O)cc2c3c(c(N4CCOCC4)ccc31)C(=O)c1ccccc1-2	20.0	-4.7
Clc1ccc(OCc2noc(C=Cc3ccccc3)n2)c(Cl)c1	·	-2.3
O=C(CC1CCCC1)NC1CN(Cc2ccccc2)CC1c1ccncc1 (centres undefined)	1.8	-4.7
CCOc1ccccc1NC(=O)c1c(NCc2cccnc2)sc2c1CCCCC2	80.0*	-17.4
COc1cc(N2CN=c3s/c(=C\C=C\c4ccccc4)c(=O)n3C2)cc(OC)c1OC	55.0*	-6.4
CC(C)(C)OC(=O)COc1ccc2c(c1)OC(=CC1=Cc3ccccc3OC1)C2=O	8.1	-2.7
COCCN=C1Nc2ccccc2NC12CCCN(C(=O)Cc1ccsc1)C2 (centres undefined)	97.7*	-2.8
CC1CCN(C(=O)c2ccc(OCC3CCN(C(=O)C4CCC4)CC3)cc2)CC1	-8.6	-2.0
CCC(C(=O)NCc1ccc(F)cc1Cl)N1C(=O)COc2ccc(C(C)(C)C)cc21 (centres undefined)	49.0	-16.7
C#CC(C=CC)OC(=O)c1ccccc1C(=O)O (centres undefined)	·	53.3*

From PubChem
